Test results published in the supplement of paper PMC6518042.
Unmarked numbers belong to inactive results.

test system: Pectobacterium parmentieri SCC3193; assay: DuctApe activity index (growth/respiration on compound as sole nutrient source, blank-subtracted) (activity index (0-3)); higher = stronger utilization of the compound, active = 3 or more; conditions: nutrient role (plate category): carbon
Procedure: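 Biolog Phenotype Microarray plates PM1, PM2A (carbon), PM3 (nitrogen) and PM4 (phosphorus/sulfur) inoculated with P. parmentieri SCC3193 in M9-C minimal salts medium with Biolog dye A, and read in the OmniLog for 46 h. Each well was tested in triplicate and the experiment was run twice. DuctApe computed a blank-subtracted activity index (AV, 0-3) from the mean curves; growth is positive at AV >= 3 and negative at AV <= 2.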

SMILES	DuctApe activity index
CC(C)C[C@H](N)C(=O)O [L-Leucine]	1
OCC1OC(O)(CO)C(O)C1O [D-Fructose]	3 (active)
O=C(O)CCC(=O)C(=O)O [a-Ketoglutaric acid]	0
CCCCCC(=O)O [Caproic acid]	0
C[C@@H](O)[C@H](O)[C@H](O)[C@@H](O)C=O [D-Fucose]	0
C[N+](C)(C)CC(O)CC(=O)[O-] (racemic) [D,L-Carnitine]	0
CO[C@@H]1OC[C@@H](O)[C@H](O)[C@H]1O [b-Methyl-D-Xyloside]	0
O=C(O)c1ccc(O)cc1 [4-Hydroxybenzoic acid]	0
N[C@H](CO)C(=O)O [D-Serine]	0
NCCCCN [Putrescine]	0
O=C(O)[C@H](O)[C@@H](O)[C@H](O)[C@H](O)CO [D-Gluconic acid]	3 (active)
O=C(O)CC(=O)O [Malonic acid]	0
OC[C@@H](O)[C@H](O)[C@H](O)[C@@H](O)CO [Dulcitol]	0
O=C[C@H](O)[C@H](O)[C@@H](O)CO [L-Lyxose]	0
N[C@@H](CC(=O)O)C(=O)O [L-Aspartic acid]	3 (active)
CC[C@H](C)[C@H](N)C(=O)O [L-Isoleucine]	0
CC(=O)N[C@@H]1C(O)O[C@H](CO)[C@@H](O)[C@@H]1O (stereo partly drawn) [N-Acetyl-D-Mannosamine]	0
CSCC[C@H](N)C(=O)O [L-Methionine]	0
N[C@H]1C(O)O[C@H](CO)[C@@H](O)[C@@H]1O (stereo partly drawn) [D-Glucosamine]	3 (active)
Cc1cn([C@H]2C[C@H](O)[C@@H](CO)O2)c(=O)[nH]c1=O [Thymidine]	1

same assay, conditions: nutrient role (plate category): nitrogen

SMILES	DuctApe activity index
CC(C)C[C@H](N)C(=O)O [L-Leucine]	0
N [Ammonia]	0
O=c1[nH]c(=O)c2nc[nH]c2[nH]1 [Xanthine]	3 (active)
N[C@H](CO)C(=O)O [D-Serine]	0
NCCCCN [Putrescine]	0
N[C@@H](CC(=O)O)C(=O)O [L-Aspartic acid]	0
CC[C@H](C)[C@H](N)C(=O)O [L-Isoleucine]	0
CC(=O)N[C@@H]1C(O)O[C@H](CO)[C@@H](O)[C@@H]1O (stereo partly drawn) [N-Acetyl-D-Mannosamine]	0
NC=O [Formamide]	0
CSCC[C@H](N)C(=O)O [L-Methionine]	0
N[C@H]1C(O)O[C@H](CO)[C@@H](O)[C@@H]1O (stereo partly drawn) [D-Glucosamine]	3 (active)
OC[C@H]1O[C@@H](n2cnc3c(O)nc(O)nc32)[C@H](O)[C@@H]1O [Xanthosine]	0
Cc1cn([C@H]2C[C@H](O)[C@@H](CO)O2)c(=O)[nH]c1=O [Thymidine]	0

same assay, conditions: nutrient role (plate category): phosphate & sulphur

SMILES	DuctApe activity index
CSCC[C@@H](N)C(=O)O [D-Methionine]	2
OC[C@H]1O[C@@H](S)[C@H](O)[C@@H](O)[C@@H]1O [1-Thio-b-D-Glucose]	0
Nc1nc2c(ncn2[C@@H]2O[C@H](COP(=O)(O)O)[C@@H](O)[C@H]2O)c(=O)[nH]1 [Guanosine 5`-Monophosphate]	1
Nc1nc2c(ncn2[C@@H]2O[C@H](CO)[C@@H](OP(=O)(O)O)[C@H]2O)c(=O)[nH]1 [Guanosine 3`-Monophosphate]	2
N[C@@H](CSCSC[C@H](N)C(=O)O)C(=O)O [L-Djenkolic acid]	1
O=c1ccn([C@@H]2O[C@H](CO)[C@@H](OP(=O)(O)O)[C@H]2O)c(=O)[nH]1 [Uridine 3`-Monophosphate]	2
NC(CCSCC(N)C(=O)O)C(=O)O (stereo unspecified) [Cystathionine]	1
CSCC[C@H](N)C(=O)O [L-Methionine]	1
